Measured values published in PubChem BioAssay (NCI).
This is part of a sample that, as a whole, favours compounds with a hit. Of some 79,000 tested, about 15% had one in any assay. Activity calls are given as the source filed them. Rule as the data show it: active = growth inhibition above about 70%; inactive = the rest.

Experiments:
[1] = NCI Yeast Anticancer Drug Screen. Data for the rad50 strain (AID 155);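 also: 0% = growth of vehicle-only cultures of the same strain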; conditions: S. cerevisiae rad50 strain growth inhibition; at 50.0 µM; active compounds read high
How it was run: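 Inhibition values express reduced yeast growth in compound-treated cultures relative to vehicle-treated controls.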

[2] = NCI Yeast Anticancer Drug Screen. Data for the mec2-1 strain (AID 157); conditions: S. cerevisiae mec2-1 strain, at 50.0 µM, active compounds read high
How it was run: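 Compounds were applied to mec2-1 yeast cells. Their growth was then compared with that of vehicle-treated cultures to give growth inhibition.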

[3] = NCI Yeast Anticancer Drug Screen. Data for the sgs1 mgt1 strain (AID 161);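 also: 0% = growth of cultures given vehicle only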; conditions: S. cerevisiae sgs1 mgt1 strain, at 50.0 µM, active compounds read high
How it was run: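 Growth of a repair-deficient yeast mutant was monitored after compound treatment and expressed as inhibition relative to vehicle-treated cultures.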

[4] = NCI Yeast Anticancer Drug Screen. Data for the cln2 rad14 strain (AID 165);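 also: 0% = growth equal to vehicle treated cultures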; conditions: S. cerevisiae cln2 rad14 strain, at 50.0 µM, active compounds read high
How it was run: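 Strain: cln2 rad14 yeast, altered in cell cycle control and DNA damage repair. Read-out: growth inhibition vs vehicle.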

[5] = NCI Yeast Anticancer Drug Screen. Data for the bub3 strain (AID 167); conditions: S. cerevisiae bub3 mutant strain, at 50.0 µM, active compounds read high
How it was run: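 Steps: expose the mutant yeast strain to compound; grow alongside vehicle-treated cultures; measure growth; express inhibition against the vehicle cultures.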

[6] = NCI Yeast Anticancer Drug Screen. Data for the mlh1 rad18 strain (AID 175); conditions: S. cerevisiae mlh1 rad18 strain growth inhibition; at 50.0 µM; active compounds read high
How it was run: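 A repair-deficient yeast strain is exposed to test compound, and growth is scored relative to vehicle-treated controls.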

Measured: growth inhibition

CCCC[As](=O)(O)CC(C)C
inactive: [1] -3.2% | [2] -1.75% | [3] -7.4% | [4] 4.9% | [5] -14.2% | [6] 1.2%

Cc1cc(C)c(C(=O)O)c(C)c1.[Hg]
active: [1] 99.6% | [2] 99.8% | [3] 99.7% | [4] 99.5% | [5] 99.7% | [6] 99.7%

COP(=O)(OC)C1(c2ccccc2)C2C3CCC(C3)C21 (stereo unspecified)
inactive: [1] 1.75% | [2] 21.7% | [3] 2.65% | [4] -7% | [5] 14.8% | [6] 17.8%

CCCOC(=O)C(C)(C)C(OP(OCCC)OCCC)=C(C)C
inactive: [1] -7.35% | [2] 4.35% | [3] -2.5% | [4] -0.9% | [5] 1.4% | [6] 3.3%

CCOC(=O)C[Se]CC(=O)OCC
inactive: [1] -8.65% | [2] 11.2% | [3] 11.2% | [4] -14.2% | [5] 43.8% | [6] 28.3%

CCCCCC(N)CC(=O)O (stereo unspecified)
inactive: [1] 8.95% | [2] -21.1% | [3] 4.25% | [4] 8.1% | [5] -2.25% | [6] 9.85%

O=C(Oc1cc(Cl)c(S(=O)(=O)F)cc1Cl)c1ccc([N+](=O)[O-])cc1
active: [1] 78.2% | [2] 86% | [3] 90.2% | [5] 73.5% | [6] 89.9%
inactive: [4] 64.8%

OC1(c2ccccc2)N=C(c2ccccc2)c2ccccc2-n2cccc21 (stereo unspecified)
inactive: [1] 0.95% | [2] -24.8% | [3] -14.5% | [4] 0.75% | [5] -0.95% | [6] -1.3%

C=C(C)C1(CCC)C(=O)NC(=S)NC1=O
inactive: [1] 23.4% | [2] 19.7% | [3] 17.6% | [4] 25.6% | [5] 4.35% | [6] 22.4%

COC(=O)C1C(O)CC2CCC1[N+]2(C)C (stereo unspecified)
inactive: [1] 3.3% | [2] 5.8% | [3] 12.4% | [4] 2.05% | [5] 36.9% | [6] -6.8%

COC(=O)C1=C(C)NC(C)=C2C(=O)Oc3ccccc3C12 (stereo unspecified)
inactive: [1] 4.75% | [2] -9.65% | [3] -7.5% | [4] 6.6% | [5] -6.8% | [6] 1.4%

Nc1nn[nH]n1 (tested in a mixture with another compound)
inactive: [1] -4.65% | [2] 1.45% | [3] -3.7% | [4] -27.1% | [5] 0.05% | [6] -3.05%

CN1CCNCC1
inactive: [1] 11.1% | [2] -6.55% | [3] -10.5% | [4] -18.4% | [5] 11.5% | [6] 5.75%

CN1CCC(O)(c2ccccc2)C(C(O)c2ccccc2)C1 (stereo unspecified)
inactive: [1] 5.2% | [2] -21.7% | [3] 17.9% | [4] -8.55% | [5] -23.9% | [6] -20.6%

Cc1cc(C)c(CCN(C)C)c(C)c1C
inactive: [1] 8.7% | [2] 0.65% | [3] 4.95% | [4] 1.75% | [5] 1% | [6] 23.4%

CN1C(=O)C(=CN(C)c2ccccc2)C(=O)N(C)C1=O
inactive: [1] 13.2% | [2] 8.4% | [3] 23.7% | [4] 13.5% | [5] 4.4% | [6] -8.85%

CC(C)NCc1ccccc1
inactive: [1] -4.25% | [2] -12.3% | [3] 19.5% | [4] 9.8% | [5] 7.35% | [6] -6.05%

CSCCC(N)C(=O)O.[Pb] (stereo unspecified)
inactive: [1] -17.9% | [2] -10.3% | [3] 13.1% | [4] -40.4% | [5] -12.4% | [6] -20.2%

Cc1ccc(C[N+](C)(C)C)cc1
inactive: [1] 10.6% | [2] -17.6% | [3] 6.7% | [4] 12.1% | [5] -10.1% | [6] 4.5%

NC(Cc1ccc2c(c1)OCO2)c1ccccc1 (stereo unspecified)
inactive: [1] -0.1% | [2] 9.05% | [3] 3.25% | [4] -27.3% | [5] 0.45% | [6] 4.45%

COC(=O)C1(O)c2ccccc2N=C2C1CCN2C (stereo unspecified)
inactive: [1] 15.1% | [2] -11.4% | [3] -8.85% | [4] 6.4% | [5] 6.3% | [6] 16.9%

[NH-]C(CCC(N)=O)C(=O)O.[NH-]C(CCC(N)=O)C(=O)O.[Pd+2] (stereo unspecified)
inactive: [1] -14.6% | [2] -3.2% | [3] -7.55% | [4] -71.6% | [5] -1.1% | [6] -8.1%

C[C@@H]1C[C@@H]2c3cccc4c3c(cn4CO)C[C@H]2N(C)C1
inactive: [1] 8.55% | [2] -24.6% | [3] 28.6% | [4] 3.4% | [5] 0.55% | [6] 8.15%

COc1cc(N=Nc2ccc([N+](=O)[O-])cc2)c([OH+]C)cc1[N+]#N.COc1cc(N=Nc2ccc([N+](=O)[O-])cc2)c([OH+]C)cc1[N+]#N.[Cl][Zn][Cl]
inactive: [1] 7% | [2] -1.05% | [3] -2.1% | [4] -3.15% | [5] 17.9% | [6] 12.6%

O=C(c1ccccc1)c1ccc2n[se]nc2c1
inactive: [1] -32.4% | [2] 10.2% | [3] 18.2% | [4] 4.65% | [5] 17.1% | [6] 25.5%

COc1ccc(C(=O)O)cc1[N+](=O)[O-] (tested in a mixture with another compound)
inactive: [1] 9.25% | [2] 4.45% | [3] 5.55% | [4] 7.4% | [5] 11.4% | [6] 15.1%

CCC1CC[N-]CC1.CCC1CC[N-]CC1.CCC1CC[N-]CC1.CCC1CC[N-]CC1.N#C[S-].N#C[S-].[Co]
inactive: [1] 23.1% | [2] 16.9% | [3] 34% | [4] 15.3% | [5] 26.8% | [6] 24.8%

CC(=O)Nc1cccc([As]=O)c1 (stereo unspecified)
inactive: [1] 11.5% | [2] 2.75% | [3] 9.95% | [4] 7.6% | [5] -10.8% | [6] 19.1%

CC1CCNC(C)C1 (stereo unspecified)
inactive: [1] 35.3% | [2] -10.4% | [3] -13.8% | [4] -62.9% | [5] 17.9% | [6] 8.6%

Cn1c(O)c(N=NC(N)=S)c(=O)n(C)c1=O
inactive: [1] 30.6% | [2] 20.4% | [3] 8.95% | [4] -20.4% | [5] -20.3% | [6] 14.6%

Cn1nnc(C(N)=O)n1
inactive: [1] -9.65% | [2] -15.2% | [3] -15.8% | [4] -12.8% | [5] -4.2% | [6] -18.8%

O=C(CC(=O)C(F)(F)F)c1cccs1.O=C(CC(=O)C(F)(F)F)c1cccs1.O=C(CC(=O)C(F)(F)F)c1cccs1.[Tb]
inactive: [1] -5% | [2] 20.6% | [3] 24.6% | [4] -27.5% | [5] -1.5% | [6] 28.2%

NNC(=S)N/N=C(\C(=O)Nc1cccc(O)c1)C1C(=O)NC(=S)NC1=O
inactive: [1] -6.65% | [2] -10.6% | [3] -13.7% | [4] -0.05% | [5] 2.55% | [6] -17.9%

NC(=O)NC(O)C(Cl)(Cl)Cl (stereo unspecified)
inactive: [1] -12.1% | [2] -33.9% | [3] -24.9% | [4] -42% | [5] -32.6% | [6] -29.4%

CC1(C)CC(N2CCCCC2)=CC(=[N+]2CCCCC2)C1
inactive: [1] -6.55% | [2] -2% | [3] 22.3% | [4] 0.1% | [5] -5.85% | [6] -10.6%

CCC1(CCNC(=O)CCl)C(=O)NC(=O)NC1=O
inactive: [1] 3.05% | [2] -4.5% | [3] 6.8% | [4] -38.1% | [5] 4.55% | [6] -8.6%

CCCCCCCCCCCCCCCC[As](=O)(O)CCCCCCCCCCCCCCCC
inactive: [1] -6.35% | [2] 13.7% | [3] -17.8% | [4] 4.25% | [5] 7.2% | [6] 8.55%

C[C@]12CC[C@H]3[C@@H](CCC4=C(Br)C(=O)CC[C@@H]43)[C@@H]1CC[C@@H]2O
inactive: [1] 9.5% | [2] 2.3% | [3] 10.6% | [4] -19.6% | [5] 2.5% | [6] 19.1%

O=C(O)C(Cl)Cl
inactive: [1] -1.6% | [2] -29.6% | [3] 4.45% | [4] -10.1% | [5] -1.6% | [6] 9.45%

O=C(Cc1ccc(N(CCCl)CCCl)cc1)NC1CCCC1
inactive: [1] -0.05% | [2] -16.6% | [3] -13.9% | [4] -22.9% | [5] -2.3% | [6] 18.1%

C/C=C(\C)C1(CC)C(=O)NC(=O)N(C)C1=O (stereo unspecified)
inactive: [1] 1.65% | [2] 1.7% | [3] 3.3% | [4] -0.6% | [5] -1.05% | [6] -5.95%
